Assay results published in PubChem BioAssay (NCI).
The panel holds about 83,000 compounds, 20% with a hit somewhere; the sample as a whole holds those more often.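 Percent growth is the endpoint: 0 to 100 indicates growth inhibition (40 means 60% inhibition), 0 means no net growth, and negative values indicate cell death.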 Values without a mark were called inactive. Activity calls are given as the source filed them. Rule for the calls: active = growth percent below 10; inactive = the rest.

Columns and labels:
Assay in all cases: NCI-60 one-dose screen, 48 h (100 = growth as untreated, 0 = no growth, -100 = all killed)
Conditions in all cases: 10 µM unless noted
[1] = tested on: T-47D breast
[2] = tested on: BT-549 breast
[3] = tested on: MDA-MB-435 melanoma
[4] = tested on: SW-620 colon
[5] = tested on: MCF7 breast
[6] = tested on: HCT-116 colon
[7] = tested on: HCC-2998 colon
[8] = tested on: KM12 colon

| SMILES | growth [1] | growth [2] | growth [3] | growth [4] | growth [5] | growth [6] | growth [7] | growth [8] |
| --- | --- | --- | --- | --- | --- | --- | --- | --- |
| COc1cc(-c2n/c(=C\c3c(O)[nH]c4cc(Cl)ccc34)cc3c2=Nc2ccccc2-3)cc(OC)c1OC | 67.2% | 45.2% | 66.2% | 41.5% | 55.7% | 52.9% | 93.1% | 51.8% |
| CO[C@@]12[C@@H]3NC3CN1C1=C(C(=O)C(N)=C(C)C1=O)[C@@H]2COC(N)=O (stereo partly drawn) | 40.8% | 28.6% | 34.9% | 10.4% | 6.55% (active) | 6.78% (active) | -44.8% (active) |  |
| C/C=C(\C)C(C(=O)NC1CCCCC1)N(C(=O)C1CCc2cc(F)ccc2O1)c1ccc([N+](=O)[O-])cc1 (stereo not drawn) | 88.1% | 90.1% | 87.7% | 94.9% | 77% | 60.3% | 98.4% | 95.8% |
| O=C(O)c1cn(-c2ccccc2)nc1-c1ccc(O)cc1 | 101% | 99.3% | 103% | 98.5% | 88.7% | 96.4% | 95.5% |  |
| O=C(CCc1nc2sc3c(c2c(=O)[nH]1)CCC3)NCc1cn(-c2ccccc2)nc1-c1ccccc1 | -0.261% (active) | 95.6% | 76.1% | 28.7% | 34.1% | -27.1% (active) | 87.5% | 85.3% |
| CC(C)(C)NC(=O)C(OC(=O)C1CCc2cc(F)ccc2O1)c1ccccc1Cl (stereo not drawn) | 86.8% | 107% | 106% | 99.7% | 97.8% | 93.9% | 102% |  |
| Clc1ncnc2scc(C3COc4ccccc4O3)c12 (stereo not drawn) | 78.2% | 70% | 97.5% | 93.3% | 76.7% | 86.2% | 87.7% | 104% |
| CC(=O)OC1Oc2cc(C)c(C)cc2-c2oc(=O)c(-c3cc4ccccc4oc3=O)cc21 (stereo not drawn) | 91.9% | 129% | 112% | 133% | 108% | 81.1% | 96.2% | 103% |
| CCOC(=O)c1ccc(NCCC(=O)O)cc1 | 101% | 110% | 116% | 110% | 92.4% | 111% | 103% | 110% |
| COc1ccc(/C=C/C(=O)c2ccc(NC(=O)CSc3nnc(-c4ccc(Cl)cc4)n3-c3ccccc3)cc2)cc1 | 77.2% | 93% | 94.4% | 110% | 70.3% | 36.4% | 103% | 94.5% |
| COc1ccc(/C=C(/C(=O)N2CCN(c3ccccc3)CC2)c2cc(OC)c(OC)c(OC)c2)cc1O | 68.4% | 8.46% (active) | -52.8% (active) | 24.1% | 19% | 6.78% (active) | 28.6% | 9.6% (active) |
| Cc1cc(N=Nc2ccc(-c3ccc(N=Nc4ccc(O)c(C(=O)O)c4)cc3)cc2)c(N)c(N=Nc2ccc(C(=O)O)cc2)c1N | 78.6% | 67.3% | 99.5% | 95.6% | 97.6% | 65.5% | 87.7% | 92.1% |
| Oc1ccc(CCCCCCc2ccc(O)cc2)cc1 | 65% | 50.3% | 71.4% | 58.1% | 35.9% | 66.8% | 92.3% | 59% |
| Cc1c(-c2ccc(-c3ccccc3F)cc2)nc2ccc(F)cc2c1C(=O)O | 59.2% | 45.5% | 34.9% | 38.9% | 28.4% | 21% | 37.7% | 35.2% |
| CC(=O)c1cc(C(=O)c2ccc3c(c2)Sc2ccccc2N3)c2c(C)cccn12 | 58.1% | 18.2% | -26.9% (active) | 28.8% | 24.5% | 6.07% (active) | 22.8% | 11.8% |
| CCCCCCCCCCC(C(O)c1ccccc1)N1CCCCC1 (stereo not drawn) | -33.7% (active) | 79.7% | -54.3% (active) | -30.8% (active) | -65.4% (active) | 14.7% | 49.1% | 8.17% (active) |

| SMILES | growth [1] | growth [2] | growth [3] | growth [4] | growth [5] | growth [6] | growth [7] | growth [8] |
| --- | --- | --- | --- | --- | --- | --- | --- | --- |
| COC(=O)/C=C/c1cc(OC(C)=O)c2c(c1)[C@@H](C(=O)OC)[C@H](c1ccc(OC(C)=O)c(OC(C)=O)c1)O2 | 74.7% | 13.5% | -64.8% (active) | 15.7% | 15.6% | 6.38% (active) | 22.2% | 5.97% (active) |
| Nc1ncnc2c1N=C(c1ccc(F)cc1)CC(c1sc(Cl)nc1Cl)N2 (stereo not drawn) | 88.3% | 78% | 102% | 101% | 86.6% | 91.1% | 101% | 105% |
| Cc1n(Cc2ccc3ccccc3n2)cc[n+]1Cc1ccc2ccccc2n1 | 27.2% | 72.8% | 63% | 90.4% | 61.5% | 83.3% | 62.8% | 50.6% |
| C=CCn1c(SCC(=O)Nc2ccc(/C(C)=N\O)cc2)nnc1-c1cc(-c2ccccc2)nc2ccccc12 | 15.2% | 54% | 56.1% | 51.9% | 21% | 44% | 62.1% | 44.8% |
| CC1=C(C(=O)Nc2ccc(F)cc2)C(c2ccc(Cl)cc2)C2=C(CC(C)(C)CC2=O)N1 (stereo not drawn) | 82.6% | 99.9% | 91.6% | 94.6% | 80.1% | 86.9% | 99.6% | 92.6% |
| O=C(CI)NCCNc1cccc2c(S(=O)(=O)O)cccc12 | 103% | 96.8% | 93.2% | 102% | 99.9% | 96% | 112% | 95.7% |
| Cc1cc(NC(=O)C2c3ccccc3C(=O)N(CC(C)C)C2c2cccs2)no1 (stereo not drawn) | 23.9% | -4.46% (active) | -43.8% (active) | -57% (active) | 10.4% | 0.136% (active) | -45.5% (active) | 86.8% |
| CCOc1ccc([C@@H]2[C@@H](Oc3ccccc3)C(=O)N2c2cc(OC)c(OC)c(OC)c2)cc1 | 91.8% | -18.2% (active) | -25% (active) | 20.8% | 16.9% | -3.96% (active) | 16.2% | 11.5% |
| O=C(C(Br)C(Br)c1ccccc1)C(Br)C(Br)c1ccccc1 (stereo not drawn) | -30.6% (active) | -82.8% (active) | -37.5% (active) | -71.1% (active) | -19.2% (active) | -99.5% (active) | -8.59% (active) | -63.3% (active) |
| CCN(CC)CCC(CNc1ccnc2cc(Cl)ccc12)c1ccc(O)cc1 (stereo not drawn) | 114% | 80.5% | 60.7% | 51.2% | 113% | 49.5% | 88.9% | 82% |
| COc1cc2c(cc1I)-c1c(cc(OC)c(OC)c1OC)CC[C@@H]2NC(C)=O | 55.3% | 47.7% | -8.3% (active) | 10.3% | 11.3% | 6.59% (active) | 0.415% (active) | 7.62% (active) |
| COc1ccc2[nH]c(C(=O)OCc3ccc4c(Br)cc(Br)c(O)c4n3)cc2c1 | -51.9% (active) | -88.2% (active) | -72.4% (active) | -72.8% (active) | -36.8% (active) | -74.8% (active) | -77.7% (active) | -48.6% (active) |
| O=C(c1ccccc1)N(CCCCl)C(=O)N(CCCCl)C(=O)c1ccccc1 | 93.1% | 103% | 89.6% | 89.8% | 119% | 90.9% | 95.3% | 88.3% |
| Nc1c(C(=O)c2ccc(Br)cc2)sc2nc3c(cc12)CCCC3 | 101% | 89.4% | 49.9% | 105% | 88.4% | 98.5% | 99.6% | 75.4% |
| Cc1ccc(O)c(Cc2ccccc2)c1 | 101% | 92.4% | 107% | 98.4% | 114% | 98% | 102% | 103% |
| O=C(NCCNC(=O)c1cc(S(=O)(=O)NCCc2ccccc2)c(O)c(O)c1O)c1cc(S(=O)(=O)NCCc2ccccc2)c(O)c(O)c1O | 84.1% | 48.8% | 35.2% | 54.7% | 34.9% | 33.5% | 38.6% | 34.1% |
